Calls of active or inactive are those of the source. The calls were made as follows: active = hit-call score of the fitted dose curve at least 0.9, where 1 is the maximum; inactive = score below 0.9.

Read-out in assay [1]: Interleukin-1 alpha (IL1a), IL1A (gene 3552)
The assay is described as follows: BSK_KF3CT_IL1a: BioMAP Diversity Plus: KF3CT Assay for Interleukin-1 alpha (IL1a) Biomarker Activity (AID 2283070). As to conditions: primary human keratinocytes with fibroblasts; actives raise or lower the signal. In short, it runs like this: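 Readout is IL-1a level by ELISA, compared bidirectionally with DMSO as baseline. Cells: human keratinocytes co-cultured with foreskin fibroblasts, harvested 24 h post-dose.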

Read-out in assay [2]: TIMP metallopeptidase inhibitor 2 (TIMP2), TIMP2 (gene 7077)
Nature of the assay: BSK_KF3CT_TIMP2: BioMAP Diversity Plus: KF3CT Assay for TIMP metallopeptidase inhibitor 2 (TIMP2) Biomarker Activity (AID 2283071). To be noted: primary human keratinocytes with fibroblasts; actives raise or lower the signal. In short, it runs like this:
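TIMP-2 measured by ELISA at 24 h in human keratinocyte/fibroblast primary co-cultures exposed to chemicals. Both increases and decreases were fitted against DMSO. Parallel cultures were stained with SRB for total protein as an overt-cytotoxicity check.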

Read-out in assay [3]: Transforming growth factor beta 1 (TGFb1), TGFB1 (gene 7040)
The assay is described as follows: BSK_KF3CT_TGFb1: BioMAP Diversity Plus: KF3CT Assay for Transforming growth factor beta 1 (TGFb1) Biomarker Activity (AID 2283072). As to conditions: primary human keratinocytes with fibroblasts; actives raise or lower the signal. The essentials:
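ELISA quantifies TGF-b1 at 24 h post-dose in a primary human skin co-culture of keratinocytes and fibroblasts, with gain or loss judged against DMSO. Parallel SRB total-protein staining flags overt cytotoxicity.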

Read-out in assay [4]: C-C motif chemokine 2 (Homo sapiens) (UniProt P13500)
The assay is described as follows: BSK_KF3CT_MCP1: BioMAP Diversity Plus: KF3CT Assay for Monocyte Chemoattractant Protein 1 (MCP1/CCL2) Biomarker Activity (AID 2283073). As to conditions: primary human keratinocytes with fibroblasts; actives raise or lower the signal. In short, it runs like this:
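Keratinocytes and foreskin fibroblasts were co-cultured, dosed with chemical, and sampled 24 h later. MCP-1 was quantified by ELISA, and the endpoint was analyzed with bidirectional fitting using DMSO as negative control.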

Read-out in assay [5]: Matrix Metallopeptidase 9 (MMP9), MMP9 (gene 4318)
The assay is described as follows: BSK_KF3CT_MMP9: BioMAP Diversity Plus: KF3CT Assay for Matrix Metallopeptidase 9 (MMP9) Biomarker Activity (AID 2283074).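 As to AC50: MMP9 protein level quantified by ELISA in the co-culture.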 As to conditions: primary human keratinocytes with fibroblasts; actives raise or lower the signal. The essentials: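 Values come from bidirectional fitting relative to DMSO of MMP-9 levels, which were measured by ELISA. Measurements were taken 24 h after chemical dosing of a keratinocyte and foreskin fibroblast co-culture.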

Read-out in assay [6]: urokinase plasminogen activator (uPA), PLAU (gene 5328)
Nature of the assay: BSK_KF3CT_uPA: BioMAP Diversity Plus: KF3CT Assay for urokinase plasminogen activator (uPA) Biomarker Activity (AID 2283075). To be noted: primary human keratinocytes with fibroblasts; actives raise or lower the signal. The essentials:
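Values derive from bidirectional fitting against DMSO controls. Keratinocyte/foreskin fibroblast co-cultures received chemical; 24 h later uPA was detected by ELISA, with SRB total-protein staining in parallel wells for overt cytotoxicity.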

Read-out in another assay: CD40, CD40 (gene 958)
The assay is described as follows: BSK_LPS_CD40: BioMAP Diversity Plus: LPS Assay for CD40 Biomarker Activity (AID 2283076). To be noted: primary human HUVEC with PBMC; actives raise or lower the signal. The essentials:
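CD40 signal, measured by ELISA, is fitted in both directions relative to DMSO vehicle. The system is an LPS-driven human vascular primary co-culture of endothelial cells and PBMC, sampled 24 h after compound addition.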

Read-out in assay [7]: E-selectin (Homo sapiens) (UniProt P16581)
Nature of the assay: BSK_LPS_Eselectin: BioMAP Diversity Plus: LPS Assay for Eselectin Biomarker Activity (AID 2283077). As to conditions: primary human HUVEC with PBMC; actives raise or lower the signal. In short, it runs like this:
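Signal of E-selectin, detected by ELISA, served as the endpoint; cells were umbilical vein endothelium with PBMC, read 24 h after treatment. DMSO defined baseline, and both increases and decreases were fitted.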

Read-out in assay [8]: Interleukin-8 (IL8), CXCL8 (gene 3576)
The assay is described as follows: BSK_LPS_IL8: BioMAP Diversity Plus: LPS Assay for Interleukin-8 (IL8) Biomarker Activity (AID 2283078). To be noted: primary human HUVEC with PBMC; actives raise or lower the signal. The essentials: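 Endothelial cells and PBMC from human donors are co-cultured, treated with chemicals and LPS, then assayed for IL-8 by ELISA after 24 h. Parallel SRB staining (0.1% SRB after 10% TCA fixation, 560 nm) flags cytotoxicity.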

Assay [9] is described as follows: BSK_LPS_SRB: Viability Assessment in the BioMAP Diversity Plus: LPS Assay (AID 2283079).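 Also: total protein by sulforhodamine B absorbance as a cytotoxicity measure; measured one day after compound addition; fitted in both directions against DMSO so loss or gain of signal counts.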 As to conditions: primary human HUVEC with PBMC. In short, it runs like this: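 Overt cytotoxicity was gauged by sulforhodamine B total-protein staining in a primary human vascular endothelial and mononuclear cell co-culture 24 h post-dosing. Activity was fitted in both directions relative to DMSO.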

Read-out in assay [10]: Interleukin-1 alpha (IL1a), IL1A (gene 3552)
Nature of the assay: BSK_LPS_IL1a: BioMAP Diversity Plus: LPS Assay for Interleukin-1 alpha (IL1a) Biomarker Activity (AID 2283080). To be noted: primary human HUVEC with PBMC; actives raise or lower the signal. In short, it runs like this: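 Measured: IL-1 alpha via ELISA at 24 h in LPS-activated human umbilical vein endothelium–PBMC co-culture. Baseline: DMSO, bidirectional fitting.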

Read-out in assay [11]: Monocyte Chemoattractant Protein-1 (MCP1), CCL2 (gene 6347)
Nature of the assay: BSK_LPS_MCP1: BioMAP Diversity Plus: LPS Assay for Monocyte Chemoattractant Protein-1 (MCP1) Biomarker Activity (AID 2283081).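 As to AC50: secreted MCP-1 protein quantified by ELISA in culture supernatant.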 As to conditions: primary human HUVEC with PBMC; actives raise or lower the signal. The essentials: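 LPS-stimulated HUVEC/PBMC co-culture; chemical, 24 h; MCP-1 by ELISA; bidirectional fit vs DMSO; cytotoxicity via SRB (0.1% stain, 10% TCA fix, 560 nm) in parallel wells.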

The nature of assay [12]: BSK_LPS_PGE2: BioMAP Diversity Plus: LPS Assay for Prostaglandin E2 (PGE2) Biomarker Activity (AID 2283082). As to conditions: primary human HUVEC with PBMC; actives raise or lower the signal. In short, it runs like this: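 PGE2 release measured by ELISA in an LPS-activated co-culture of human umbilical vein endothelial cells and peripheral blood mononuclear cells, read at 24 h post-dosing. DMSO served as baseline for bidirectional curve fitting.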

Read-out in assay [13]: Macrophage colony-stimulating factor (MCSF), CSF1 (gene 1435)
Nature of the assay: BSK_LPS_MCSF: BioMAP Diversity Plus: LPS Assay for Macrophage colony-stimulating factor (MCSF) Biomarker Activity (AID 2283083). As to conditions: primary human HUVEC with PBMC; actives raise or lower the signal. The essentials:
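Compound is added to a human vascular primary co-culture of umbilical vein endothelium and blood mononuclear cells. After 24 h, M-CSF is quantified by ELISA. Signal changes are fitted in both directions against DMSO.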

Read-out in assay [14]: Tissue Factor, F3 (gene 2152)
Nature of the assay: BSK_LPS_TissueFactor: BioMAP Diversity Plus: LPS Assay for Tissue Factor Biomarker Activity (AID 2283084). To be noted: primary human HUVEC with PBMC; actives raise or lower the signal. In short, it runs like this: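 In this co-culture system of umbilical vein endothelium with PBMC, stimulated with LPS, cell-surface CD142 is detected by ELISA at 24 h. Endpoint values derive from bidirectional fitting, DMSO serving as baseline.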

Read-out in assay [15]: Tumor necrosis factor (Homo sapiens) (UniProt P01375)
Nature of the assay: BSK_LPS_TNFa: BioMAP Diversity Plus: LPS Assay for Tumour Necrosis Factor alpha (TNFa) Biomarker Activity (AID 2283085).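 As to AC50: TNFa protein level quantified by ELISA in the co-culture.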 As to conditions: primary human HUVEC with PBMC; actives raise or lower the signal. In short, it runs like this:
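TNFa was quantified by ELISA in LPS-activated co-cultures of human endothelial cells and PBMC, 24 h post-dosing. Both increases and decreases versus DMSO were fitted.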

Read-out in assay [16]: Vascular cell adhesion molecule 1 (VCAM1), VCAM1 (gene 7412)
Nature of the assay: BSK_LPS_VCAM1: BioMAP Diversity Plus: LPS Assay for Vascular cell adhesion molecule 1 (VCAM1) Biomarker Activity (AID 2283086). As to conditions: primary human HUVEC with PBMC; actives raise or lower the signal. In short, it runs like this:
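VCAM-1 quantified by ELISA in an LPS-activated co-culture of human endothelial cells and peripheral blood mononuclear cells, read 24 h post-treatment. Fitted in both directions versus DMSO; parallel SRB staining flags overt cytotoxicity.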

Read-out in another assay: CD38, CD38 (gene 952)
The assay is described as follows: BSK_SAg_CD38: BioMAP Diversity Plus: SAg Assay for CD38 Biomarker Activity (AID 2283087). As to conditions: primary human HUVEC with PBMC; actives raise or lower the signal. In short, it runs like this: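 CD38 quantified by ELISA (fluorescence) in a superantigen-activated endothelial cell–PBMC co-culture at 24 h post-dose. Activity fitted in both directions relative to DMSO; parallel SRB and Alamar Blue cytotoxicity read-outs.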

Read-out in a further assay: CD69, CD69 (gene 969)
The assay is described as follows: BSK_SAg_CD69: BioMAP Diversity Plus: SAg Assay for CD69 Biomarker Activity (AID 2283089).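 As to AC50: cell surface CD69 protein quantified by ELISA with fluorescence detection.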 To be noted: primary human HUVEC with PBMC; actives raise or lower the signal. In short, it runs like this:
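HUVEC co-cultured with PBMC were dosed with chemical, and CD69 was measured by ELISA with fluorescence read-out 24 h later. Bidirectional curve fitting used DMSO as negative control and activity baseline.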

Chain of E-selectin (Homo sapiens) (P16581 whole entry, looked up): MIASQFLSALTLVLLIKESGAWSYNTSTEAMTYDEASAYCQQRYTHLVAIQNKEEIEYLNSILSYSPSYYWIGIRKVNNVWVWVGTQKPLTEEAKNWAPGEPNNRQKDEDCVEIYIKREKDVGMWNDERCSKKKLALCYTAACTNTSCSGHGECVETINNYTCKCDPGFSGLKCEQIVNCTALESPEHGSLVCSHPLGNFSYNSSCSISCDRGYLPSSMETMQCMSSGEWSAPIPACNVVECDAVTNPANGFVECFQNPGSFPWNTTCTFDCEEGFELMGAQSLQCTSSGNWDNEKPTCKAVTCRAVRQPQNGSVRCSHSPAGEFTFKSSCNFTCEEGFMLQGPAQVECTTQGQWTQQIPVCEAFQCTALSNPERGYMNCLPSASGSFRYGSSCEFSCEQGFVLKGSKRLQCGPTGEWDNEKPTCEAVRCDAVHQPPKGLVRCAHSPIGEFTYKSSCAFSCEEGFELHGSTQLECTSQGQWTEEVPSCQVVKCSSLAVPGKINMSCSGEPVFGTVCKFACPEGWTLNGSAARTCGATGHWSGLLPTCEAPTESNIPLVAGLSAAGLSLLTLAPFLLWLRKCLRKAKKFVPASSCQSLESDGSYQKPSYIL
Chain of Tumor necrosis factor (Homo sapiens) (P01375 whole entry, looked up): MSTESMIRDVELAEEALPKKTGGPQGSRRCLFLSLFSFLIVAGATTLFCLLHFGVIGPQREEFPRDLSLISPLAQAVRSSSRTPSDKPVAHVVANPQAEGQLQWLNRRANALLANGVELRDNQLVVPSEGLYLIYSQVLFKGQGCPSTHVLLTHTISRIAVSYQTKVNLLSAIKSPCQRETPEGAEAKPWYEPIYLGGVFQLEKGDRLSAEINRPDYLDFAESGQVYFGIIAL

What is called AC50 is the concentration giving half of the maximal activity seen. Regarding `CC(C)N(C(=O)SCC(Cl)=C(Cl)Cl)C(C)C`, the AC50 in [1] was 30.5 µM (active); in assay [2], 36.4 µM (active); in assay [4] it was 30.5 µM (active); in assay [5], 36.6 µM (active); in assay [6], 32.6 µM (active); in the assay with CD40, CD40 (gene 958), 29.9 µM (active). Moreover, the AC50 in assay [7] was 31.6 µM (active); in assay [8], 29.5 µM (active); in assay [9], 29.1 µM (active); in [10], 26.4 µM (active); in assay [11], 31.7 µM (active); in [12] it was 34.7 µM (active). The AC50 in [13] is 29.5 µM (active); in assay [14], 30.1 µM (active); in assay [15], 32.3 µM (active); in assay [16], 29.8 µM (active); in the assay with CD38, CD38 (gene 952), 31.3 µM (active); with CD69, CD69 (gene 969), 36.6 µM (active). Further, the outcome in assay [3] was inactive.

Take `CCOP(=S)(OCC)Oc1ccc2c(C)c(Cl)c(=O)oc2c1`: in assay [1], the AC50 is 14.4 µM (active). The outcome in [2] was “inactive”; in assay [3], “inactive”; in assay [4] it was “inactive”; in assay [5] it was “inactive”; in assay [6], “inactive”; with CD40, CD40 (gene 958) it was “inactive”. The result in assay [7], in assay [8], in [9], in [10], in [11] and in assay [12] was inactive. For the same molecule, the outcome in assay [13] was “inactive”; in [14], “inactive”; in [15], “inactive”; in assay [16], “inactive”; with CD38, CD38 (gene 952) it was “inactive”; with CD69, CD69 (gene 969) it was “inactive”.
